Compounds with a hit are over-represented: about 7.5% of the library has one in this group of screens.
KinaseGlo FLuc: Kinase-Glo luciferase inhibition (counter-screen). Q27757. Kinase-Glo luciferase, ATP luminescence, 8 min. Potency, µM (series often up to 38.3 µM), for the others: at the highest dose activity change, negative = inhibition, most hits filed as inhibitors. 200,000 compounds, 0.28% hits; also: % is scaled to controls: 0 for no effect and ±100 for the full control effect; nearly all actives have a fitted effect of over 60% in size
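Recombinant Kinase-Glo luciferase, 10 uM ATP (linear range), luciferin; imidazole pH 7.2 / KCl / MgCl2 / Tween / BSA buffer; 8 min RT; luminescence.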
Rab9 prom act: Rab9 promoter activation; Huh7 Rab9 promoter-luciferase reporter, luminescence, 24 h; Potency, µM (series often up to 9.22 µM), inactives show at the highest dose activation, negative = inhibition, usual class: activators; AID 485297; 320,000 compounds, 2.8% hits; also: % of control where 0% means no effect; nearly all actives have a fitted effect of over 60% in size
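Huh7 reporter line, Rab9 promoter upstream of luciferase. Compound exposure 24 h at 37 °C in reduced-serum medium with 10% FBS. Read-out: luminescence.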
ELG1 genotox: genotoxicity induction in ELG1-luciferase HEK293T cells; 330,000 compounds, 1.3% hits; Potency, µM (top dose mostly 46 µM), for inactives: at the highest dose activity change, positive = activation, most hits filed as activators; HEK293T ELG1-luciferase reporter, luminescence, 16 h; also: % of control where 0% means no effect; nearly all actives have a fitted effect of over 60% in size
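16 hr compound incubation (37 °C, 5% CO2) of HEK293T cells carrying luciferase-tagged ELG1; luciferase then measured by ONE-Glo luminescence after 30 min at RT.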
FLuc modulator: firefly luciferase modulation, counter-screen for miR-21 project; AID 588342; purified FLuc, Km substrates, luminescence inhibition; P08659; Potency, µM (series often up to 57.5 µM), inactives show at the top dose activity change, negative = inhibition, hits mostly inhibitors; 360,000 compounds, 6.9% hits;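 also: plate controls were vehicle for no effect and reference inhibitor for full effect; nearly all actives have a fitted effect of over 55% in size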
Target sequence (P08659 whole entry, looked up): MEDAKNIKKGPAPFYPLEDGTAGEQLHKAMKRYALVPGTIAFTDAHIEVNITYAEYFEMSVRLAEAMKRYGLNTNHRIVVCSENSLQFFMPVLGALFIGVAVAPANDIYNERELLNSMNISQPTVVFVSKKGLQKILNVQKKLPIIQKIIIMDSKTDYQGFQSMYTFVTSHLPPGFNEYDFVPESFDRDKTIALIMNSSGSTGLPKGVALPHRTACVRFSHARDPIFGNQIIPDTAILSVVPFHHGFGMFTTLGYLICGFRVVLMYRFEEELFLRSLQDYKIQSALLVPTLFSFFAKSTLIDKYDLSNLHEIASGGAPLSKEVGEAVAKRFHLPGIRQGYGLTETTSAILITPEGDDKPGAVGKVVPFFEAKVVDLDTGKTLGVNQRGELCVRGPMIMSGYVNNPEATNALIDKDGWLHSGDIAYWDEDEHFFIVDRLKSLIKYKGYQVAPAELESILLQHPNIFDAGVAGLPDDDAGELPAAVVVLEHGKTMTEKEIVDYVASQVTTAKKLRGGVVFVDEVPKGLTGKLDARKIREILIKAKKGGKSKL
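Biochemical qHTS of compounds, final roughly 60 µM downward over six points, against 10 nM purified firefly luciferase using Km concentrations of substrates (10 uM D-luciferin, 10 uM ATP) in Tris acetate pH 7.5 buffer; luminescence output.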
NPC1 prom act: activators of NPC1 promoter | Huh7 NPC1 promoter luciferase reporter, 24 h | Potency, µM (top dose mostly 9.22 µM), for inactives: top-dose activation, hits mostly activators | 320,000 compounds, 2.4% hits | AID 485313; also: % of control where 0% means no effect; nearly all actives have a fitted effect of over 60% in size
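Quantitative HTS used a cell-based reporter: Huh7 cells stably bearing the NPC1 promoter upstream of luciferase were treated with compounds for 24 h, and promoter activation was read as luminescence.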
SMN2 splice enh: SMN2 splice variant enhancement | AID 1458 | Potency, µM (series often up to 46.1 µM), for the others: at the highest dose activity change, positive = activation, hits mostly activators | HEK293 SMN2-luciferase splicing reporter, luminescence, 30-36 h | 210,000 compounds, 2.8% hits; also: % of control where 0% means no effect; nearly all actives have a fitted effect of over 55% in size
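qHTS luciferase splicing reporter: luminescence rises when SMN2 exon 7 is included in transfected HEK293 cells. Compound exposure lasted 30-36 h at 37C, with 4.5 mM final sodium butyrate as control, followed by a ONE-Glo read.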
* = called active by the depositor; ? = inconclusive; / = not tested or not shown. Calls follow the shape of the dose curve; as a rule, active = well fitted curve in the direction sought with a large enough effect; inconclusive = small, poorly fitted or top-dose-only effect, or another doubt; inactive = no such curve, though single readings can be large; an effect the other way counts as inactive or inconclusive. Potency is read from the fitted curve at half-maximal effect.

SMILES	KinaseGlo FLuc	Rab9 prom act	ELG1 genotox	FLuc modulator	NPC1 prom act	SMN2 splice enh
CC(C)(C)OC(=O)N1CCC[C@H]1C(=O)N/N=C/c1cccc2nccnc12	/	0%	2%	17µM*	-5%	/
NC(=S)n1[nH]c(-c2ccc([N+](=O)[O-])cc2)c(N=Nc2ccc(Cl)cc2)c1=O	3%	-53%	-10%	-13%	-40%	-47%
CC(=O)c1cccc(CN2CCCC(CCC(=O)NCc3ccccc3F)C2)c1 (stereo not given)	0%	-3%	-1%	2%	-1%	/
CC1CCCC(C)N1CCCNC(=O)c1ccc2nc(N3CCCCC3)sc2c1 (stereo not given)	/	?	11%	-11%	3.2µM*	/
Cc1cccc2nc(-c3cccc(NC(=O)Cc4ccccc4)c3)cn12	-9%	0%	-7%	11µM*	-2%	2%
COC(=O)C1CN(C(=O)COc2cccc(C)c2C)c2ccccc2O1 (stereo not given)	/	-2%	-1%	?	-4%	/
O=C(Nc1ccc2nn(-c3ccc(F)cc3)nc2c1)c1cccnc1	-1%	27%	9%	-18%	19%	8%
Cc1ccc2cc(C3CC(c4ccco4)=NN3S(=O)(=O)c3ccccc3)c(Cl)nc2c1 (stereo not given)	1%	-4%	-2%	3%	-3%	32µM*
Cc1nnc(NC(=O)c2cc3ccccc3o2)s1	/	?	?	6µM*	?	/
CC(C)c1ccc(/C=N/NC(=O)CC(=O)NCc2ccccc2)cc1	-1%	-3%	5%	?	-8%	30%
Cc1ccnc2nc(C(=O)Nc3nnc(CC(C)C)s3)nn12	-1%	-2%	8%	4%	0%	/
COc1cccc(C(=O)Nc2ccc(F)cc2F)c1	-14%	?	?	?	?	13µM*
Cc1ccc(/C(N)=N/OC(=O)Oc2ccccc2)cc1	-3%	1%	2%	?	-1%	-5%
COc1ccc(NC(=O)c2ccc3[nH]c(=O)c(=O)[nH]c3c2)c(OC)c1	/	-2%	0%	-2%	-3%	/
Oc1c(Cl)cc(Cl)cc1C=Nc1cc(C(F)(F)F)ccc1N1CCc2ccccc2C1	/	?	?	1.9µM*	?	/
O=C(NS(=O)(=O)Nc1ccccc1)C1=C(N2CCCC2)COC1=O	/	/	1%	/	/	/
c1ccc(SCc2nc3ccccc3[nH]2)nc1	-8%	?	?	21µM*	?	6%
Cc1ccc(-c2cc3ncc(C(=O)c4cc([N+](=O)[O-])ccc4O)cn3n2)cc1	/	/	/	9.5µM*	/	-9%
COc1cccc(N/C(C)=C/C(=O)c2ccc(Br)cc2)c1	13%	?	?	5.4µM*	?	18µM*
Cc1cc(C(=O)CSc2nncs2)c(C)n1-c1c(C)n(C)n(-c2ccccc2)c1=O	-5%	2%	8%	2%	-4%	-8%
COC(=O)N/N=C\c1ccc(OC/C=C/c2ccccc2)cc1	/	0%	8%	?	7%	/
COCc1cc(=O)[nH]c(-c2ccccc2)n1	1%	0%	2%	0%	-3%	7%
CCc1ccc(-n2c(C)cc(/C=N/NC(=O)c3ccncc3)c2C)cc1	-1%	-1%	-11%	12µM*	4%	-15%
COc1cc(/C=C2\C(=N)N3N=C(S(C)(=O)=O)SC3=NC2=O)ccc1OC(=O)c1cccs1	/	6%	0%	21µM*	3%	/
Cc1cc([N+](=O)[O-])nn1CCCC(=O)Nc1cc(Cl)ccc1Cl	2%	-6%	-1%	1%	-5%	-20%
SMILES	KinaseGlo FLuc	Rab9 prom act	ELG1 genotox	FLuc modulator	NPC1 prom act	SMN2 splice enh
CCn1c(SCC(=O)c2cc(C)n(CC3CCCO3)c2C)nc2ccccc21 (stereo not given)	1%	?	6%	27µM*	25%	-7%
Cc1sc2nc(-c3ccc(Br)cc3)oc(=O)c2c1C	/	7%	-3%	2.7µM*	?	/
Cc1ccc(OCC(=O)O/N=C(\N)c2ccncc2)c(C)c1	/	3.5µM*	15µM*	11µM*	3.2µM*	/
COc1ccccc1NC(=O)c1cnc(SCC(=O)N2CCCc3ccccc32)n(C)c1=O	/	/	/	1.7µM*	/	/
O=C(Nc1ccc2c(c1)OCO2)c1cc(-c2ccccc2Cl)on1	/	1.6µM*	9.2µM*	5.4µM*	2.5µM*	/
Cc1ccc(C)c(N2N=C(C(=O)OCC(=O)N(C)c3ccccc3)CCC2=O)c1	/	-2%	1%	3%	-1%	/
CC(C)(C)C(=O)N1CCN(c2ccc(NC(=O)c3ccco3)cc2)CC1	/	0%	-2%	0%	-6%	/
Cc1cc(NC(=O)c2cc(F)c(F)cc2Cl)no1	-2%	3%	3%	-16%	-1%	1%
CC1=NN(c2ccccc2)C(=O)/C1=C\N(O)c1ccccc1	/	12%	0%	?	-2%	/
Cc1nn(C(=O)c2cccs2)c(N)c1-c1ccccc1	1%	?	?	4.3µM*	?	?
Cc1c(C(=O)/C=C/c2cccs2)oc2ccc(F)cc12	-3%	4µM*	?	0.67µM*	4µM*	-14%
CC(C)(C)c1csc(NC(=O)c2cccnc2)n1	/	0%	-2%	?	-2%	/
Cc1cccc(C(=O)Nc2cccc(C(=O)N3CCOCC3)c2)c1	16%	14%	17%	?	18%	6%
COc1ccc(OC)c(C(=O)CN2C(=O)N(c3cc(C)cc(C)c3)S(=O)(=O)c3ccccc32)c1	/	/	/	-4%	/	/
O=C(Nc1ccccc1)C(=O)Nc1cccnc1	/	0.4µM*	?	3µM*	0.5µM*	/
CCOC(=O)C1(Cc2cccc(OC)c2)CCCN(C(=O)CCc2cccnc2)C1 (stereo not given)	-1%	?	?	17µM*	16%	/
COc1ccc(OCCCC(=O)Nc2cccc([N+](=O)[O-])c2C)cc1	/	9%	1%	2%	-2%	/
CC(C)c1ccc(C2N=C(N)Nc3nc4ccccc4n32)cc1 (stereo not given)	/	/	/	1%	/	?
Cc1ccc(Cl)cc1N1C(=O)CC(Sc2ncccn2)C1=O (stereo not given)	/	-3%	5%	0%	-1%	/
CC(=O)c1ccc(NC(=O)c2cnc(N3CCCC3)nc2C)cc1	/	/	/	-2%	/	/
COc1ccc(OC)c(NC(=O)Nc2cc(NC(=O)Nc3cc(OC)ccc3OC)c(C)nc2C)c1	0%	-3%	?	6%	-5%	14µM*
O=c1c2ccccc2cnn1-c1ccc(Br)cc1	-12%	1.6µM*	?	3.4µM*	0.71µM*	2.8µM*
